Compound activity (PubChem)
A selection: hits, their analogues and other compounds. The true share with any hit is near 2%.
A3G deaminase: APOBEC3G (human) deaminase inhibition; actives 0.28% (n = 330,000); recombinant A3G, ssDNA deamination FAM/TAMRA fluorescence; inhibition, % at 20 µM; Q9HC16; AID 493012;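 active = inhibition of at least 40% at 20 µM, with no more than 30% in the related APOBEC3A deaminase screen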;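 note: plate controls were DMSO wells with A3G for no effect and wells lacking A3G enzyme for full effect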
PfGluPho inh: PfG6PD (Plasmodium falciparum) enzyme inhibition; PfGluPho enzyme, NADPH resazurin-diaphorase fluorescence; inhibition, % at 20 µM; actives 0.78% (n = 350,000);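 active = inhibition reaching at least a set limit at 20 µM in the primary screen, cut at about 59% in these data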;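 note: 0% = DMSO wells with substrate and 100% = DMSO wells lacking glucose-6-phosphate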
Neddyl block: blocks human cullin neddylation | TR-FRET cullin neddylation, biochemical | actives 0.58% (n = 360,000) | inhibition, % at 25 µM | P61081+Q13564; in the data active = inhibition above about 36%
NPR1 activator: GC-A (human) enzyme activation; HEK293 GC-A cells, cGMP TR-FRET, EC30 ANP; 0% at EC30 ANP, 100% saturating ANP; activation, % at 10 µM; P16066; actives 0.14% (n = 370,000); in the data active = activation above about 40%
NPR2 activator: GC-B (human) receptor activation. actives 0.11% (n = 370,000). HEK293-GC-B cells, CNP EC30, cGMP TR-FRET; 0% at EC30 CNP, 100% saturating CNP. activation, % at 10 µM;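 active = activation at 10 µM reaching about 35% in either raw or pattern-adjusted values, limit read from the data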
Target sequence (P20594 whole entry, looked up): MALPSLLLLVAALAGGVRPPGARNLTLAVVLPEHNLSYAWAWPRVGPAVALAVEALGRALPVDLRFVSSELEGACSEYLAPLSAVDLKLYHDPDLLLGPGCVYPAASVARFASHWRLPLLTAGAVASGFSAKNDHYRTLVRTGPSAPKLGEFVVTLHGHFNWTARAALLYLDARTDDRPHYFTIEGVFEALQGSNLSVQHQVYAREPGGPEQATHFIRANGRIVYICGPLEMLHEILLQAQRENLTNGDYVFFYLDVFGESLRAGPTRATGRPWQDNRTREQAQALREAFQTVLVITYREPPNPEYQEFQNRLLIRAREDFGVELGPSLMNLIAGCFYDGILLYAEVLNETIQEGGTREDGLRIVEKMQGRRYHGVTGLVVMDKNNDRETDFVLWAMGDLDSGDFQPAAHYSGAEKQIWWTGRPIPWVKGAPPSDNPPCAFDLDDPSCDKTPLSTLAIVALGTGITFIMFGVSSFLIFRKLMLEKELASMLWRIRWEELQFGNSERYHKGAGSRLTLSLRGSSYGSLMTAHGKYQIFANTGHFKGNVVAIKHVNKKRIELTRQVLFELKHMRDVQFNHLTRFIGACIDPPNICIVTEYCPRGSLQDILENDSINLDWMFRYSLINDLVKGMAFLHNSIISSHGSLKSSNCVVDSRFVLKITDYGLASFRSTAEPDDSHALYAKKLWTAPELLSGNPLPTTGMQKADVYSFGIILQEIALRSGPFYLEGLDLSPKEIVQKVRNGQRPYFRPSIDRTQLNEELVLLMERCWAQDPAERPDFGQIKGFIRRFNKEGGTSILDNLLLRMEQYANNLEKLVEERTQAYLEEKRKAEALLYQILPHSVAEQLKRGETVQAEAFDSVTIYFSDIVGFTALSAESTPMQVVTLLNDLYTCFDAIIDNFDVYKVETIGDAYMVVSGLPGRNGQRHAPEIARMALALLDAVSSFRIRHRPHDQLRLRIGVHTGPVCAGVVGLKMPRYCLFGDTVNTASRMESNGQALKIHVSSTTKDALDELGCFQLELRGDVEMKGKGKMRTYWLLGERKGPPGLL
A3A deaminase: inhibitors of human APOBEC3A DNA deaminase | P31941 | recombinant A3A, FAM/TAMRA ssDNA deamination fluorescence | inhibition, % at 20 µM | actives 0.41% (n = 330,000) | AID 493011;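 active = at least 40% inhibition at 20 µM here, with at most 30% in a related deaminase screen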;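 note: plate controls were A3A with DMSO for no effect and wells lacking A3A enzyme for full effect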
A3A conf: confirmation of human APOBEC3A DNA deaminase inhibitors; shares compounds with A3A deaminase; recombinant A3A, ssDNA deaminase UDG fluorescence assay; inhibition, % at 20 µM; actives 63% (n = 1,400);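 active = inhibition reaching a set limit, 80% of the first screen's cutoff, at 20 µM in any replicate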;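 note: plate controls were DMSO wells with A3A for no effect and wells lacking A3A enzyme for full effect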
UDG A3A counter: counter-screen for APOBEC3A inhibitors: UDG | shares compounds with A3A deaminase | UDG counterscreen, FAM/TAMRA uracil oligo fluorescence | inhibition, % at 20 µM | 1,000 tested, under 10 active | AID 504714; call rule not given here
* marks the source's active call; other numbers are inactive results; . = not tested or not shown.

SMILES | A3G deaminase | PfGluPho inh | Neddyl block | NPR1 activator | NPR2 activator | A3A deaminase | A3A conf | UDG A3A counter
c1csc(-c2nn3c(Cn4nnc5ccccc54)nnc3s2)c1 | -3.0 | 53.1 | -16.2 | 0.5 | 0.8 | 2.1 | . | .
Cc1ccc(C(=O)N2CCC[C@@H]2C(=O)N2CCC[C@H]2C(=O)NCc2ccccc2)cc1 | . | . | . | -0.9 | 2.6 | . | . | .
COc1cc(Nc2cc(C)n(-c3ccc(Cl)c(OC)c3)c(=O)c2)ccc1Cl | . | . | . | 10.6 | -0.3 | . | . | .
C=CCN=C1N[C@@H](c2cccc(C(F)(F)F)c2)C(C(=O)OC)=C(C)N1CC | 6.8 | -0.2 | -24.1 | -13.9 | -21.6 | 49.9* | 71.2* | -2.0
O=S(=O)(O)c1cc(O)c2c(O)c(N=Nc3cc(Cl)ccc3O)c(S(=O)(=O)O)cc2c1 | 22.3 | -22.4 | -32.2 | . | . | 91.5* | 90.0* | 2.9
Cc1cccc2c(-c3ccccc3)cc(=O)[nH]c12 | -3.3 | 0.2 | 12.2 | -0.2 | -2.4 | -1.2 | . | .
CCN1C(=NCC(C)C)N[C@@H](c2cccc(C(F)(F)F)c2)C(C(=O)OC)=C1C | 10.0 | -2.9 | -16.6 | -15.4 | -20.2 | 59.2* | 61.3* | .
Oc1cccc(C=NNc2ccccn2)c1 | . | 6.4 | -5.3 | -0.1 | 2.1 | . | . | .
COc1cc(NC(=O)CSc2nc(C)cc(=O)[nH]2)cc(OC)c1 | . | . | . | -3.5 | 5.5 | . | . | .
CC[n+]1ccc2cc(OC)c(OC)cc2c1Cc1ccc(OC)c(OC)c1 | 9.4 | 34.1 | -1.4 | . | . | 69.5* | 43.4* | .
COc1cccc(OC)c1C(=O)Nc1cccc2c1CCCC2 | -0.7 | 12.5 | -3.1 | -0.4 | -0.5 | 54.8* | -3.2 | 0.9
COc1ccc(N(C(=O)c2snc(C(N)=O)c2N)C(C(=O)NC2CCCC2)c2ccco2)cc1 (configuration not stated) | -7.1 | 16.3 | 17.5 | -9.1 | 1.8 | 0.7 | . | .
Cn1nc(C(F)(F)F)c2cc(NC(=O)OCc3ccc(C(C)(C)C)cc3)sc21 | 2.6 | 28.1 | 6.9 | 13.4 | 5.2 | 5.5 | . | .
Cc1ccc2cc3c(N)c(C(=O)N4CCOCC4)sc3nc2c1 | -11.5 | 31.3 | -14.9 | -0.6 | -1.6 | -5.4 | . | .
COC(=O)[C@]12C[C@H](CC(=O)NCC3CCCCC3)C(=O)N(Cc3ccc(Cl)cc3Cl)C1=C[C@H](C(C)(C)C)O[C@@H]2C | . | . | . | -4.1 | -8.8 | . | . | .
COc1ccc(CCNC(=O)Cc2c(Cl)cccc2Cl)cc1 | 3.1 | 0.1 | 7.2 | -4.5 | 3.0 | 43.7* | 6.9 | .
O=C(CN1CCOCC1)N/N=C/c1ccc(-c2ccc(C(=O)O)cc2)o1 | 17.1 | 8.9 | 2.2 | -3.5 | 3.8 | 43.3* | 84.8* | 5.6
CC1(C)Oc2ccc3ccc(=O)oc3c2-c2cn[nH]c21 | 24.0 | 14.6 | 7.4 | -1.6 | -14.4 | 59.2* | 65.3* | 5.0
Cc1ccccc1N=C1NC(=O)/C(=C/c2cccn2-c2cccc(C(=O)O)c2)S1 | 5.8 | -28.6 | . | -4.0 | -1.9 | 49.7* | 42.9* | -2.8
CCN1C(=NCCc2cccs2)N[C@@H](c2cccs2)C(C(=O)OC)=C1C | 6.4 | -2.1 | -31.5 | . | . | 53.3* | 65.5* | -2.3
COC(=O)c1cc2c(c3c4cc(F)ccc4n(S(=O)(=O)c4cccc(C)c4)c13)C(=O)N(Cc1ccc(C(F)(F)F)cc1)C2 | . | . | . | -0.8 | -5.1 | . | . | .
O=C(Nc1ccc(NC(=O)c2ccc(Cl)cc2Cl)cc1)c1cccs1 | 8.2 | -5.0 | . | 1.1 | -0.9 | 53.5* | 41.2* | -1.5
Cc1nc2ccc(NC(=O)c3cc(Cl)ccn3)cc2s1 | -2.1 | 15.6 | 10.0 | -1.8 | -4.1 | 49.3* | 23.2 | 0.0
C=CCN1[C@H](CC(C)C)COc2cccc(N3CCSCC3)c2S1(=O)=O | . | . | . | 1.1 | -1.7 | . | . | .
COc1ccc(CN2C(=O)[C@]3(NCCc4c3[nH]c3ccc(OC)cc43)c3cc(F)ccc32)cc1 | . | . | . | 0.8 | 0.0 | . | . | .
SMILES | A3G deaminase | PfGluPho inh | Neddyl block | NPR1 activator | NPR2 activator | A3A deaminase | A3A conf | UDG A3A counter
O=C(Cn1c(=O)n(Cc2ccco2)c(=O)c2c3c(sc21)CCCCC3)Nc1ccccc1 | 20.5 | 22.8 | 1.5 | -5.0 | 3.9 | 49.3* | 54.6* | .
O=C(C1=C[C@H](c2coc3ccccc3c2=O)C[C@H](OCCCCO)O1)N1CCN(Cc2ccccc2)CC1 | -10.1 | 6.0 | -7.8 | -1.1 | 1.9 | 75.6* | 4.9 | 5.5
COc1cc(NC(=O)C2CCCN(S(=O)(=O)c3cccc4cccnc34)C2)cc(OC)c1 (configuration not stated) | . | . | . | -2.8 | -4.9 | . | . | .
CCCC[n+]1c2ccccc2cc2ccccc21 | 21.1 | 53.9 | 38.0 | 7.0 | 3.2 | 55.1* | 47.7* | -2.4
CCc1ccc(/C=C/c2c[nH]c3ccccc23)[n+](CC)c1 | 20.0 | -1.5 | -27.3 | -5.8 | -9.4 | 64.5* | 68.7* | 0.0
O=C(NCCc1ccccc1)c1cc2ncc(Br)cn2n1 | -3.1 | -12.5 | -19.6 | 0.6 | 1.8 | 75.9* | 44.2* | 3.6
CCN(CC(=O)Nc1ccc(OC)cc1)C(=O)c1cc(-c2cccs2)nn1-c1ccccc1 | -10.7 | 6.7 | -10.7 | -8.1 | -3.5 | 78.4* | 1.0 | 4.9
NC(=S)NN=C1c2cc(Cl)ccc2-c2c1cc(Cl)cc2[N+](=O)[O-] | . | 4.0 | -5.9 | . | . | . | . | .
CC1(CC(=O)N/N=C/c2cc([N+](=O)[O-])c(O)cc2O)OCCO1 | 21.3 | -23.0 | -34.8 | 1.6 | 2.6 | 48.0* | 49.0* | 4.5
NC(=O)C[N+]1(CC#CC(O)(c2ccccc2)c2ccccc2)CCCC1 | 18.0 | -3.4 | 1.6 | -1.2 | 4.3 | 51.0* | 70.5* | 2.8
CCc1ccccc1NC(=O)c1cc2ncc(Br)cn2n1 | -1.3 | 4.7 | -30.7 | -2.4 | 0.1 | 41.5* | 8.3 | -1.9
Cc1ccc(/C=C/C(=O)Nc2ccc(S(N)(=O)=O)cc2)o1 | -1.9 | 43.5 | 8.3 | 11.2 | 5.8 | 5.3 | . | .
CCCSC1=C(C#N)C(c2cccs2)CC(=O)N1 (configuration not stated) | -4.2 | -1.5 | 4.9 | 0.6 | -3.6 | 0.4 | . | .
CN(CCCS(=O)(=O)[O-])c1ccc(/C=C/c2ccc3ccccc3[n+]2C)cc1 | 24.3 | 4.3 | -8.6 | -5.9 | -1.6 | 58.0* | 68.0* | -3.0
COc1ccc(-c2cc(-c3nnc(SCC(=O)N4CCOCC4)n3N)[nH]n2)cc1 | . | . | . | 0.3 | -1.6 | . | . | .
CN(C)CCc1cc2c(c3c1ccc1ccccc13)OCO2 | -8.0 | 29.1 | 9.5 | -16.8 | -2.9 | 7.6 | . | .
N=c1c2c(ccn1Cc1ccccc1)Oc1ccc3ccccc3c1C2c1ccccc1 (configuration not stated) | . | . | . | -21.5 | -8.2 | . | . | .
